Measurements taken from PubChem BioAssay AID1159580 (chemical genetic matrix, 2015).
Screen size: about 5,500 compounds; about 2,000 (36%) were called active. Not shown: some 18% with an inconclusive outcome. Cut-off read from the data, not from the text of the source: active = normalized growth mostly below about 0.91 (no sharp cut-off); inconclusive = no clear call, values can overlap the other calls; inactive = mostly above about 0.92. The list shows a part of the results.

Assay: chemical genetic growth profiling, strain panel (AID 1159580);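 note: tested at 20 µM; growth read once vehicle control cultures reached saturation at 30 °C; 1 = growth at the plate median or of vehicle wells; lower values mean less growth of the strain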
Details: growth OD
[1] = S. cerevisiae deletion strains, locus YAL013W, strain DEP1, stronger effect = lower value
[2] = S. cerevisiae deletion strains, locus YBR229C, strain ROT2, stronger effect = lower value
[3] = S. cerevisiae deletion strains, locus YDL101C, strain DUN1, stronger effect = lower value
[4] = S. cerevisiae deletion strains, locus YDR150W, strain NUM1, stronger effect = lower value
[5] = S. cerevisiae deletion strains, locus YEL061C, strain CIN8, stronger effect = lower value
[6] = S. cerevisiae deletion strains, locus YGR078C, strain PAC10, stronger effect = lower value
[7] = S. cerevisiae deletion strains, locus YGR229C, strain SMI1, stronger effect = lower value
[8] = S. cerevisiae deletion strains, locus YHR030C, strain SLT2, stronger effect = lower value
[9] = S. cerevisiae deletion strains, locus YHR087W, strain rtc3, stronger effect = lower value
[10] = S. cerevisiae deletion strains, locus YJL187C, strain SWE1, stronger effect = lower value
[11] = S. cerevisiae deletion strains, locus YJR043C, strain POL32, stronger effect = lower value
[12] = S. cerevisiae deletion strains, locus YJR075W, strain HOC1, stronger effect = lower value
[13] = S. cerevisiae deletion strains, locus YLR039C, strain RIC1, stronger effect = lower value
[14] = S. cerevisiae deletion strains, locus YLR058C, strain SHM2 (second series), stronger effect = lower value
[15] = S. cerevisiae deletion strains, locus YLR085C, strain ARP6, stronger effect = lower value
[16] = S. cerevisiae deletion strains, locus YLR262C, strain YPT6, stronger effect = lower value
[17] = S. cerevisiae deletion strains, locus YML094W, strain GIM5, stronger effect = lower value
[18] = S. cerevisiae deletion strains, locus YMR219W, strain ESC1, stronger effect = lower value
[19] = S. cerevisiae deletion strains, locus YMR263W, strain SAP30, stronger effect = lower value
[20] = S. cerevisiae deletion strains, locus YNL153C, strain GIM3, stronger effect = lower value
[21] = S. cerevisiae deletion strains, locus YNL298W, strain CLA4 (second series), stronger effect = lower value
[22] = S. cerevisiae deletion strains, locus YNL322C, strain KRE1, stronger effect = lower value
[23] = S. cerevisiae deletion strains, locus YNR030W, strain Alg12, stronger effect = lower value
[24] = S. cerevisiae deletion strains, locus YOL006C, strain TOP1, stronger effect = lower value
[25] = S. cerevisiae deletion strains, locus YPL055C, strain LGE1, stronger effect = lower value
[26] = S. cerevisiae deletion strains, locus YPL241C, strain CIN2, stronger effect = lower value
[27] = S. cerevisiae deletion strains, locus YPR135W, strain CTF4, stronger effect = lower value
[28] = S. cerevisiae strains, strain wild type, stronger effect = lower value

Measured: normalized growth

Cc1ccc(-n2cccc2)c(NC(=S)Nc2ccc(Br)cc2OC(F)(F)F)c1
inactive: [1] 0.978 | [2] 1 | [3] 1.02 | S. cerevisiae deletion strains, locus YDL134C, strain PPH21, stronger effect = lower value 1.01 | [4] 0.892 | [5] 0.988 | [6] 0.973 | [7] 1.03 | [9] 1.02 | [10] 0.987 | [11] 1.03 | [12] 0.972 | [14] 1.01 | [17] 0.904 | [18] 1.01 | [19] 0.964 | [20] 0.979 | [22] 1.01 | [23] 0.925 | [24] 0.796 | [25] 0.882 | [26] 0.92 | [27] 0.679 | [28] 0.998
active: [8] 0.558 | [13] 0.621 | [15] 0.658 | [16] 0.587 | [21] 0.757

COCCCNC(=S)Nc1ccc(C)cc1C
inactive: [1] 0.985 | [2] 0.974 | [3] 0.968 | [4] 0.966 | [5] 1.01 | [6] 0.98 | [7] 0.986 | [8] 0.974 | [9] 1.04 | [10] 0.993 | [11] 0.977 | [12] 1 | [13] 0.975 | [14] 0.982 | [15] 0.921 | [16] 0.961 | [17] 1 | [18] 0.99 | [19] 0.999 | [20] 0.986 | [21] 0.97 | [22] 0.981 | [23] 1 | [24] 0.923 | [25] 1.01 | [26] 0.973 | [27] 0.917 | [28] 0.987

Cc1ccc(NC(=S)NCCO)c(C)c1
inactive: [1] 1 | [2] 0.987 | [3] 1.01 | [4] 1 | [5] 0.99 | [6] 1.01 | [8] 1 | [9] 1.01 | [11] 0.997 | [12] 0.978 | [13] 1.01 | [14] 0.996 | [15] 1 | [16] 1 | [17] 1.01 | [18] 1 | [19] 1 | S. cerevisiae deletion strains, locus YNL128W, strain TEP1, stronger effect = lower value 1 | [20] 1 | [21] 1.02 | [22] 0.98 | [23] 0.986 | [24] 1.03 | [25] 1.01 | [26] 0.945 | [27] 1.03

CCCCCCCCCCCCCCCC(=O)OC1C(SC)OC(C(NC(=O)C2CC(CCC)CN2C)C(C)Cl)C(O)C1O (stereo not given)
inactive: S. cerevisiae deletion strains, locus YAL021C, strain ccr4, stronger effect = lower value 0.958 | S. cerevisiae deletion strains, locus YAL026C, strain drs2, stronger effect = lower value 0.976 | S. cerevisiae deletion strains, locus YAL030W, strain snc1, stronger effect = lower value 0.989 | S. cerevisiae deletion strains, locus YBL061C, strain skt5, stronger effect = lower value 0.963 | S. cerevisiae deletion strains, locus YBR009C, strain hhf1, stronger effect = lower value 0.977 | S. cerevisiae deletion strains, locus YBR023C, strain chs3, stronger effect = lower value 0.984 | S. cerevisiae deletion strains, locus YBR171W, strain sec66, stronger effect = lower value 0.961 | S. cerevisiae deletion strains, locus YBR231C, strain swc5, stronger effect = lower value 0.979 | S. cerevisiae deletion strains, locus YBR279W, strain paf1, stronger effect = lower value 0.981 | S. cerevisiae deletion strains, locus YCL011C, strain gbp2, stronger effect = lower value 0.978 | S. cerevisiae deletion strains, locus YCL016C, strain dcc1, stronger effect = lower value 0.982 | S. cerevisiae deletion strains, locus YCL061C, strain MRC1, stronger effect = lower value 0.98 | S. cerevisiae deletion strains, locus YCL069W, strain vba3, stronger effect = lower value 0.985 | S. cerevisiae deletion strains, locus YCR088W, strain abp1, stronger effect = lower value 0.972 | S. cerevisiae deletion strains, locus YDL005C, strain med2, stronger effect = lower value 0.968 | S. cerevisiae deletion strains, locus YDL040C, strain nat1, stronger effect = lower value 0.979 | S. cerevisiae deletion strains, locus YDR001C, strain nth1, stronger effect = lower value 0.974 | S. cerevisiae deletion strains, locus YDR069C, strain doa4, stronger effect = lower value 0.975 | S. cerevisiae deletion strains, locus YDR137W, strain rgp1, stronger effect = lower value 1 | S. cerevisiae deletion strains, locus YDR159W, strain sac3, stronger effect = lower value 0.958 | S. cerevisiae deletion strains, locus YDR195W, strain ref2 0.964 | S. cerevisiae deletion strains, locus YDR297W, strain sur2, stronger effect = lower value 0.976 | S. cerevisiae deletion strains, locus YDR334W, strain swr1, stronger effect = lower value 0.973 | S. cerevisiae deletion strains, locus YDR335W, strain msn5, stronger effect = lower value 0.978 | S. cerevisiae deletion strains, locus YDR392W, strain spt3, stronger effect = lower value 0.96 | S. cerevisiae deletion strains, locus YEL003W, strain gim4, stronger effect = lower value 0.98 | S. cerevisiae deletion strains, locus YEL037C, strain rad23, stronger effect = lower value 0.979 | S. cerevisiae deletion strains, locus YEL061C, strain CIN8 (second series), stronger effect = lower value 0.985 | S. cerevisiae deletion strains, locus YER015W, strain faa2, stronger effect = lower value 0.972 | S. cerevisiae deletion strains, locus YER016W, strain bim1, stronger effect = lower value 0.976 | S. cerevisiae deletion strains, locus YER111C, strain swi4, stronger effect = lower value 0.964 | S. cerevisiae deletion strains, locus YER155C, strain BEM2 (second series), stronger effect = lower value 0.968 | S. cerevisiae deletion strains, locus YFR010W, strain ubp6, stronger effect = lower value 0.961 | S. cerevisiae deletion strains, locus YGL167C, strain pmr1, stronger effect = lower value 0.972 | S. cerevisiae deletion strains, locus YGL173C, strain kem1, stronger effect = lower value 0.975 | S. cerevisiae deletion strains, locus YGL227W, strain vid30, stronger effect = lower value 0.963 | S. cerevisiae deletion strains, locus YGL240W, strain doc1, stronger effect = lower value 0.983 | S. cerevisiae deletion strains, locus YGL253W, strain hxk2, stronger effect = lower value 0.978 | S. cerevisiae deletion strains, locus YHR013C, strain ard1, stronger effect = lower value 0.98 | S. cerevisiae deletion strains, locus YHR027C, strain rpn1, stronger effect = lower value 0.985 | S. cerevisiae deletion strains, locus YHR142W, strain chs7, stronger effect = lower value 0.97 | S. cerevisiae deletion strains, locus YJL092W, strain hpr5, stronger effect = lower value 0.967 | S. cerevisiae deletion strains, locus YJL095W, strain BCK1 (second series), stronger effect = lower value 0.99 | S. cerevisiae deletion strains, locus YJL115W, strain asf1, stronger effect = lower value 0.974 | S. cerevisiae deletion strains, locus YJL129C, strain trk1, stronger effect = lower value 0.983 | S. cerevisiae deletion strains, locus YJL154C, strain vps35, stronger effect = lower value 0.963 | S. cerevisiae deletion strains, locus YJL164C, strain tpk1, stronger effect = lower value 0.986 | S. cerevisiae deletion strains, locus YJL166W, strain qcr8, stronger effect = lower value 0.988 | [10] 0.982 | S. cerevisiae deletion strains, locus YKL160W, strain elf1, stronger effect = lower value 0.988 | S. cerevisiae deletion strains, locus YKR026C, strain gcn3, stronger effect = lower value 0.973 | S. cerevisiae deletion strains, locus YKR091W, strain srl3, stronger effect = lower value 0.985 | S. cerevisiae deletion strains, locus YLL001W, strain dnm1, stronger effect = lower value 0.99 | S. cerevisiae deletion strains, locus YLL026W, stronger effect = lower value 0.974 | S. cerevisiae deletion strains, locus YLL041C, strain sdh2, stronger effect = lower value 0.978 | S. cerevisiae deletion strains, locus YLR027C, strain aat2, stronger effect = lower value 0.976 | S. cerevisiae deletion strains, locus YLR221C, strain rsa3, stronger effect = lower value 0.976 | S. cerevisiae deletion strains, locus YLR258W, strain gsy2, stronger effect = lower value 0.984 | S. cerevisiae deletion strains, locus YLR262C, strain YPT6 (second series), stronger effect = lower value 1.02 | S. cerevisiae deletion strains, locus YLR320W, strain mms22, stronger effect = lower value 0.964 | S. cerevisiae deletion strains, locus YLR342W, strain FKS1, stronger effect = lower value 0.966 | S. cerevisiae deletion strains, locus YLR357W, strain rsc2, stronger effect = lower value 0.95 | S. cerevisiae deletion strains, locus YLR370C, strain arc18, stronger effect = lower value 0.977 | S. cerevisiae deletion strains, locus YLR384C, strain iki3, stronger effect = lower value 0.955 | S. cerevisiae deletion strains, locus YML120C, strain ndi1, stronger effect = lower value 0.989 | S. cerevisiae deletion strains, locus YMR058W, strain fet3, stronger effect = lower value 0.977 | S. cerevisiae deletion strains, locus YMR125W, strain sto1, stronger effect = lower value 0.971 | S. cerevisiae deletion strains, locus YMR129W, stronger effect = lower value 0.977 | S. cerevisiae deletion strains, locus YMR205C, strain PFK2, stronger effect = lower value 0.972 | S. cerevisiae deletion strains, locus YMR231W, strain pep5, stronger effect = lower value 0.959 | S. cerevisiae deletion strains, locus YNL071W, strain lat1, stronger effect = lower value 0.993 | S. cerevisiae deletion strains, locus YNL209W, strain ssb2, stronger effect = lower value 0.985 | S. cerevisiae deletion strains, locus YNL248C, strain rpa49, stronger effect = lower value 0.979 | S. cerevisiae deletion strains, locus YNL322C, strain KRE1 (second series), stronger effect = lower value 0.969 | S. cerevisiae deletion strains, locus YNR049C, strain mso1, stronger effect = lower value 0.972 | S. cerevisiae deletion strains, locus YOR001W, strain rrp6, stronger effect = lower value 0.981 | S. cerevisiae deletion strains, locus YOR070C, strain gyp1, stronger effect = lower value 0.972 | S. cerevisiae deletion strains, locus YOR080W, strain dia2, stronger effect = lower value 0.98 | S. cerevisiae deletion strains, locus YOR083W, strain WHI5, stronger effect = lower value 0.988 | S. cerevisiae deletion strains, locus YOR106W, strain vam3, stronger effect = lower value 0.973 | S. cerevisiae deletion strains, locus YOR265W, strain rbl2, stronger effect = lower value 0.986 | S. cerevisiae deletion strains, locus YOR270C, strain vph1, stronger effect = lower value 0.998 | S. cerevisiae deletion strains, locus YOR290C, strain snf2, stronger effect = lower value 0.974 | S. cerevisiae deletion strains, locus YPL051W, strain arl3, stronger effect = lower value 0.972 | S. cerevisiae deletion strains, locus YPL078C, strain atp4, stronger effect = lower value 0.976 | S. cerevisiae deletion strains, locus YPL106C, strain sse1, stronger effect = lower value 0.979 | S. cerevisiae deletion strains, locus YPL240C, strain hsp82, stronger effect = lower value 0.976
